Activity calls are given as the source filed them. Calls follow the shape of the full dose curve.
% is scaled to controls: 0 for no effect and ±100 for the full control effect; potency is read from the fitted curve at half-maximal effect.

In this assay the target is Acetylcholinesterase (Homo sapiens) (UniProt P22303). Briefly: Acetylcholinesterase (AChE) small molecule antagonists: enzyme-based qHTS assay with human liver microsomes (AID 1347399). Also: nearly all actives have a fitted effect of over 60% in size. The settings on record: Potency: qHTS inhibition; series mostly up to 115 µM; activity change, negative = inhibition: at the top concentration. The text has this: National Center for Advancing Translational Sciences [NCATS]
Acetylcholinesterase (Homo sapiens), sequence (P22303 whole entry, looked up): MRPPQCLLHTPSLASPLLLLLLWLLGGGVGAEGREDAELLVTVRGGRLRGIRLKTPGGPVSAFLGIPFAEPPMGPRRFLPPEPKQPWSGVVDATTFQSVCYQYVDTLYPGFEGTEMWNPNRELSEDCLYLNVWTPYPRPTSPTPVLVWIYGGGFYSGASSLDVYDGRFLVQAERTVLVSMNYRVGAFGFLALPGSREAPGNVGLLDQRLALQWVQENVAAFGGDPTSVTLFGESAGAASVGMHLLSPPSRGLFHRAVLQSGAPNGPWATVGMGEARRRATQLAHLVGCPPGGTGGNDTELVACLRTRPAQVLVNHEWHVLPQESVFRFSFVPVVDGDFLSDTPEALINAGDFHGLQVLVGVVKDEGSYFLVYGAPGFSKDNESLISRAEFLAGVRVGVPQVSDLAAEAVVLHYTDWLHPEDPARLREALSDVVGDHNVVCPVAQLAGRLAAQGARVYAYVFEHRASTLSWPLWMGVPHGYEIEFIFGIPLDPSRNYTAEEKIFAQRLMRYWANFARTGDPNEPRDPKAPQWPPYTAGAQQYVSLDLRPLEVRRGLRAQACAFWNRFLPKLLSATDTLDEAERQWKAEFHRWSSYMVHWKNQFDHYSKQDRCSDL
Division of Preclinical Innovation [DPI]
U.S. Environmental Protection Agency [EPA]
National Institutes of Environmental Health Sciences [NIEHS]
National Toxicology Program [NTP]
U.S. Food and Drug Administration [FDA]
Acetylcholinesterase (AChE) is the primary cholinesterase in the body that hydrolyzes a key neurotransmitter, acetylcholine. Inhibition of AChE activity can lead to neurotoxicity. The known inhibitors include organophosphorous pesticides (OP), chemical warfare agents, drugs, and various phytochemicals. Some compounds like OP compounds may need metabolic activation to be active AChE inhibitors. The cytochrome P450 (CYP) superfamily in the human microsomes is responsible for the metabolism of various endogenous and exogenous compounds.
An enzyme-based assay with the recombinant human AChE, human liver microsomes and Amplite Colormetric acetylcholinesterase assay kit (AAT Bioquest, Sunnyvale, CA) was used to evaluate compounds in the Tox21 10K library that need metabolic activation for AChE inhibition. The assay uses 5, 5-dithiobis-(2-nitrobenzoic acid) (DTNB) to quantify the thiocholine produced from the hydrolysis of acetylthiocholine by AChE.
Tox21 Assay Protocol Summary:
For the enzyme-based AChE assay with microsomes addition, a mixture of human AChE (50 mU/mL) and human liver microsomes (0.25 mg/mL, final concentration) in 3 uL/well was dispensed into black, clear-bottom 1536-well plates using a Multidrop Combi dispenser (Thermo Scientific, MA). Then, 23 nL of compound or DMSO (vehicle control) was transferred into the assay plates by a Pintool Station (Wako Automation, CA). Following compound addition, 1 uL of NADPH (0.25 mg/mL, final concentration) was transferred to the assay plate by a Flying Reagent Dispenser (Beckman Coulter, CA). The plates were incubated for 30 min at 37 C and 5% CO2, followed by the addition of 4 uL of colorimetric detection cocktail solution (DTNB, acetylthiocholine) into each well using a Flying Reagent Dispenser (Beckman Coulter, CA) and then 10 min incubation at room temperature.
`CCOP(=S)(OCC)SC(CCl)N1C(=O)c2ccccc2C1=O` (stereo not given): the Potency is 1420 nM (active).

As to `CC(O)C(=O)[O][Hg][c]1ccccc1` (stereo not given), the “activity change, negative = inhibition” value is -10.7% (inactive).

Take `CC(C)NCC(O)c1ccccc1Cl` (stereo not given): the “activity change, negative = inhibition” value is 3.19% [at 53 µM] (inactive).

As for `CC[N+]1(CC)CCC(OC(=O)C(O)(c2ccccc2)c2ccccc2)C1` (stereo not given), the “activity change, negative = inhibition” value is 0.735% [at 53 µM] (inactive).

Take `CCCCCCC[CH2][Sn]([Cl])([Cl])[CH2]CCCCCCC`: the “activity change, negative = inhibition” value was 4.85% (inactive).

As to `CN(C)c1ccc(N)cc1`, the “activity change, negative = inhibition” value is -18.6% (inactive).

As to `CCOC(=O)CCN(SN(C)C(=O)Oc1cccc2c1OC(C)(C)C2)C(C)C`, the Potency is 796 nM (active).

For the molecule `C[C@]12C/C(=C/O)C(=O)C[C@@H]1CC[C@@H]1[C@@H]2CC[C@@]2(C)[C@H]1CC[C@]2(C)O`, the Potency entry is “inactive”.

As to `NC(=O)C(Cl)Cl`, the “activity change, negative = inhibition” value is 0.341% (inactive).

With `O=S1OCC2C(CO1)C1(Cl)C(Cl)=C(Cl)C2(Cl)C1(Cl)Cl` (stereo not given), the Potency result is “inactive”.

Regarding `CN(C)C(=S)SSC(=S)N(C)C`, the Potency result was “inactive”.

Regarding `CC1(C)C(C=C(Cl)Cl)C1C(=O)OC(C#N)c1ccc(F)c(Oc2ccccc2)c1` (stereo not given), the “activity change, negative = inhibition” value is 3.19% (inactive).

`CC(Cl)CCl` (stereo not given): the “activity change, negative = inhibition” value is 0% (inactive).

As for `CCOC(=O)Cc1ccccc1`, the “activity change, negative = inhibition” value is 0.69% (inactive).

In the case of `Nc1cc(Cl)ccc1Cl`, the “activity change, negative = inhibition” value is -1.64% (inactive).

Turning to `CSC1=N[C@@](C)(c2ccccc2)C(=O)N1Nc1ccccc1`, the “activity change, negative = inhibition” value was 0.321% (inactive).

In the case of `O=C(N[C@H]1N=C(c2ccccc2F)c2cccc3c2N(CC3)C1=O)c1cc2ccccc2[nH]1`, the “activity change, negative = inhibition” value was 4.87% [at 53 µM] (inactive).

As for `Nc1c(Cl)c(Cl)c(Cl)c(Cl)c1Cl`, the “activity change, negative = inhibition” value was 1.68% (inactive).

On to `CCCCc1ccccc1`, for which the “activity change, negative = inhibition” value is 0.583% (inactive).

With `ClC1=C(Cl)[C@]2(Cl)[C@H]3[C@H]([C@@H]4C=C[C@H]3C4)[C@@]1(Cl)C2(Cl)Cl`, the Potency entry was “inactive”.

For `CN=C=O`, the “activity change, negative = inhibition” value was 0.669% (inactive).

As for `O=C(O)CCCCCCNC1c2ccccc2CCc2ccccc21`, the “activity change, negative = inhibition” value is 1.01% [at 53 µM] (inactive).

As for `Clc1ccc(C(c2ccc(Cl)cc2)C(Cl)Cl)cc1`, the Potency entry was “inactive”.

Regarding `[Cl][Hg][c]1ccccc1`, the “activity change, negative = inhibition” value was -11.1% (inactive).

As for `Cc1ccc(C)c2ccccc12`, the “activity change, negative = inhibition” value was 1.89% (inactive).

With `CCNc1nc(NC(C)C(C)C)nc(SC)n1` (stereo not given), the “activity change, negative = inhibition” value is -0.917% (inactive).

`Brc1cccc(-c2ccccc2)c1`: the “activity change, negative = inhibition” value is -1.48% (inactive).

For the molecule `O=C(NC(=O)c1c(F)cccc1F)Nc1ccc(Oc2ccc(C(F)(F)F)cc2Cl)cc1F`, the “activity change, negative = inhibition” value was -0.671% (inactive).

For the molecule `O=C(N[C@@H]1N=C(c2ccccc2F)c2cccc3c2N(CC3)C1=O)c1cc2ccccc2[nH]1`, the “activity change, negative = inhibition” value is 3.02% [at 53 µM] (inactive).

Take `CNN`: the “activity change, negative = inhibition” value was 0.516% (inactive).

Consider `CCC(OC(C)=O)C(CC(C)NC)(c1ccccc1)c1ccccc1` (stereo not given), for which the “activity change, negative = inhibition” value is -0.691% (inactive).

As to `CCCCCCCc1ccc(O)cc1`, the “activity change, negative = inhibition” value was -2.52% (inactive).

For `C[C@]12CC[C@H]3[C@@H](CCC4=CC(=O)CC[C@@H]43)[C@@H]1CC[C@@H]2OC(=O)CCc1ccco1`, the “activity change, negative = inhibition” value is -8.81% [at 53 µM] (inactive).

Regarding `CCN1CCC2(CC1)COc1cc3c(cc12)N(C(=O)c1ccc(-c2ccc(-c4nnc(C)o4)cc2C)cc1)CC3`, the “activity change, negative = inhibition” value is -0.77% (inactive).

With `Nc1nc(N)c(N)c(N)n1`, the “activity change, negative = inhibition” value is 1.19% (inactive).

`C#CCO`: the “activity change, negative = inhibition” value is -0.0036% (inactive).

On to `CCN(CC)C(=S)S`, for which the Potency entry was “inactive”.

On to `CCOP(=O)(OCC)Oc1cc(C)nc(C(C)C)n1`, for which the Potency is 25300 nM (active).

In the case of `CNC(=O)O/N=C(\C)C(C)S(C)(=O)=O` (stereo not given), the “activity change, negative = inhibition” value was -2.3% [at 1.09 mM] (inactive).

As for `ClC1=C(Cl)[C@]2(Cl)[C@@H]3[C@H]4C[C@H]([C@@H]5O[C@H]45)[C@@H]3[C@@]1(Cl)C2(Cl)Cl`, the “activity change, negative = inhibition” value was -3.4% (inactive).

The values above are taken from PubChem BioAssay (Tox21).
